# Measurements: PubChem BioAssay (NCATS)
# Inconclusive results are not listed. A number with no mark means an inactive call. The source made the active and inactive calls. The call rests on the fitted dose curve; in most records, active means well fitted inhibition curve with a large enough effect; inconclusive means small, poorly fitted or top-dose-only effect; inactive means flat fitted curve, though single readings scatter.
# Experiment: P-glycoprotein substrates identified in KB-8-5-11 adenocarcinoma cell line, qHTS therapeutic library screen (AID 1346987); further: nearly all actives have a fitted effect of over 65% in size
# Conditions: KB-8-5-11 (P-gp overexpressing) viability, CellTiter-Glo, 72 h; series mostly up to 44.5 µM; activity change, negative = cytotoxicity: at the top concentration
# Outline: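 In this qHTS, P-gp-rich KB-8-5-11 cells received library compounds across a concentration range. Viability was quantified by luminescence after 72 h at 37 degree C.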
# On the % scale 0 is the no-effect control and ±100 the full control effect; potency means the concentration at half of the fitted maximal effect.
SMILES,"activity change, negative = cytotoxicity",Potency,outcome
C=C1C(=O)OC2/C=C(\CO)CC/C=C(\C=O)C(O)C(OC(=O)C(C)CC)C12 (centres undefined),3.94%,,
COC1CC(O[C@H]2CC[C@]3(C)C4CC[C@@]5(C)C(=O)[C@]4(CC[C@@H]3C2)CC[C@@H]5C2=CC(=O)OC2)OC(C)C1OC1OC(COC2OC(CO)C(O)C(O)C2O)C(O)C(O)C1O (some centres undefined),,2.19 µM (active),
CC1(C)CCC2(C(=O)OC3OC(COC4OC(CO)C(O)C(O)C4O)C(O)C(O)C3O)CCC3(C)C(=CCC4C5(C)CCC(OC6OCC(O)C(O)C6O)C(C)(C)C5CCC43C)C2C1O (centres undefined),,,inactive [at 9.29 µM]
COc1cccc(CN(C(=O)CC(C)(C)C)[C@H]2C[C@H](C(=O)N3CCNCC3)N(Cc3ccc4c(c3)OCO4)C2)c1,-11.9%,,
CO[C@H]1O[C@@H]2O[C@@]3(C)CCC4[C@H](C)CCC([C@H]1C)[C@]42OO3 (some centres undefined),5.9%,,
CC(C)(CO)c1cc2cc(NC(=O)C3(c4ccc5c(c4)OC(F)(F)O5)CC3)c(F)cc2n1CC(O)CO (centres undefined),3.44%,,
C=C[C@]1(C)C[C@H](O)[C@H]2C(=C)C(=O)O[C@@H]2[C@H]1C(=C)CO,-8.2%,,
C=C(C)C(=O)O[C@H]1[C@H]2C(=C)C(=O)O[C@@H]2/C=C(\CO)CC/C=C(/C=O)[C@@H]1O,9.69%,,
CCN1CCN(Cc2ccc(NC(=O)c3ccc(C)c(Oc4ccnc5[nH]ccc45)c3)cc2C(F)(F)F)CC1,,10.1 µM (active),
